Inconclusive results are not listed. Calls of active or inactive are those of the source. Calls follow the shape of the dose curve; as a rule, active = well fitted curve in the direction sought with a large enough effect; inconclusive = small, poorly fitted or top-dose-only effect, or another doubt; inactive = no such curve, though single readings can be large; an effect the other way counts as inactive or inconclusive.
Key:
[1] = target: Cytochrome P450 3A7 (Homo sapiens) (UniProt P24462); assay: Cytochrome P450 family 3 subfamily A member 7 (CYP3A7) small molecule antagonists: luciferase biochemical qHTS assay (AID 1963596); also: % is scaled to controls: 0 for no effect and ±100 for the full control effect; nearly all actives have a fitted effect of over 40% in size
Chain of Cytochrome P450 3A7 (Homo sapiens) (P24462 whole entry, looked up): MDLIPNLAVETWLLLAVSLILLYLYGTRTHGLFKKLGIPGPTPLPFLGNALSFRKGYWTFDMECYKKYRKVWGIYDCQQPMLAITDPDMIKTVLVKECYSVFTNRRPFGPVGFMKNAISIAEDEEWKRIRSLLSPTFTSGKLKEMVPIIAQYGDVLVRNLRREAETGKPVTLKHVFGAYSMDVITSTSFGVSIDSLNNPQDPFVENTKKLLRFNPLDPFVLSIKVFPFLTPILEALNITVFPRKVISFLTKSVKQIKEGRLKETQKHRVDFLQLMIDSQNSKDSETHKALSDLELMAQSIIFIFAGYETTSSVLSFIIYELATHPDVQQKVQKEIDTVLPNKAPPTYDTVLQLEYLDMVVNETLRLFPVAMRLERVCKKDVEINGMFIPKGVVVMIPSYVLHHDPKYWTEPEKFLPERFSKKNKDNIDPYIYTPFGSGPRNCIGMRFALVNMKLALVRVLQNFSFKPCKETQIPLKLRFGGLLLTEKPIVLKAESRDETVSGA
Outline: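 In this luminescent screen, enzyme and proluciferin substrate meet test compound for 10 min before NADPH regeneration solution drives a 1 h room-temperature reaction; detection reagent halts turnover and luminescence is read 20 min later.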

[2] = Viability qHTS for spleen associated tyrosine kinase inhibitor (SYKi) naive MV4-11 cells (AID 1963823); also: nearly all actives have a fitted effect of over 40% in size; also: potency is read from the fitted curve at half-maximal effect
Outline: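 qHTS, SYK inhibitor-naive MV4-11; 500 cells/well; 72 hr compound exposure, 37 C; CellTiter-Glo added, 10 min RT; luminescence read.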

[3] = Viability qHTS for spleen associated tyrosine kinase inhibitor (SYKi) drug resistant MV4-11 cells (AID 1963824); also: nearly all actives have a fitted effect of over 35% in size; also: potency is read from the fitted curve at half-maximal effect
Outline: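 SYK-inhibitor-resistant MV4-11 AML cells were seeded at 500 per well onto compound and cultured 72 hours (37 °C, 5% CO2). CellTiter-Glo was then added, and after 10 min at room temperature, luminescence gave viability.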

[4] = Cellular viability qHTS for adrenocortical cancer (ACC) cell line SW-13 (AID 1963989); conditions: SW-13 ACC cells viability, CellTiter-Glo, 48 h; activity (max response): stronger effect = lower value; also: nearly all actives have a fitted effect of over 65% in size; also: potency is read from the fitted curve at half-maximal effect;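 as to activity (max response): cells grown in serum-free medium with ITS supplement; % is scaled to controls: 0 for no effect and ±100 for the full control effect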
Outline: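 SW-13 cells in ITS-supplemented serum-free DMEM were plated overnight, then exposed for 48 h at 37C to compound titrations (up to 46 uM final). Viability was read by CellTiter-Glo luminescence; four-parameter logistic fits gave IC50 and efficacy.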

[5] = Cellular viability qHTS for adrenocortical cancer (ACC) cell line NCI-H295R (AID 1963990); also: nearly all actives have a fitted effect of over 60% in size; also: potency is read from the fitted curve at half-maximal effect
Outline: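 Luminescent ATP read-out (CellTiter-Glo, 20 min RT) after 48 h drug exposure of NCI-H295R cells; a titration up to 46 uM final. Data normalized to doxorubicin (100% inhibition) and DMSO (0%); 4-parameter fit gives IC50, max response.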

COc1cc2c(NC3CCN(CC4CCCCC4)CC3)nc(N3CCCN(C(C)C)CC3)nc2cc1OCCCN1CCCCC1
active: Potency [2] 2.59 µM | Potency [3] 3.66 µM | Potency [4] 7.08 µM | Potency [5] 22.4 µM
inactive: Potency [1]

CNCCC(Oc1ccccc1OC)c1ccccc1 (stereo not drawn)
inactive: Potency [1] | Potency [2] | Potency [3] | Potency [5]

Cc1cccc(C)c1NC(=O)CC12CCCN1CCC2
inactive: Potency [1] | Potency [2] | Potency [3] | activity (max response) [4] 1.71% | Potency [5]

CCOC(=O)n1ccn(C)c1=S
inactive: Potency [1] | Potency [2] | Potency [3] | Potency [5]

Oc1ccc(Cl)c2cccnc12
inactive: Potency [1] | Potency [2] | Potency [3] | activity (max response) [4] 4.85% | Potency [5]

Cc1nnc(C(C)C)n1C1CC2CCC(C1)N2CC[C@H](NC(=O)C1CCC(F)(F)CC1)c1ccccc1 (stereo partly drawn)
inactive: Potency [1] | Potency [2] | Potency [3] | Potency [5]

C#CCN(C)Cc1ccccc1
inactive: Potency [1] | Potency [2] | Potency [3] | activity (max response) [4] 11.7% | Potency [5]

Cc1ccc(-c2ccc3ncc4c(c3n2)n(C2CCN(C(=O)[C@H](C)O)CC2)c(=O)n4C)cn1
active: Potency [2] 0.0651 µM | Potency [3] 0.058 µM | Potency [5] 0.141 µM
inactive: Potency [1]

COc1cc2[nH]c(=O)[nH]c(=O)c2cc1OC
inactive: Potency [1] | Potency [2] | Potency [3] | Potency [5]

C[N+](C)(C)CCOC(N)=O
inactive: Potency [1] | Potency [2] | Potency [3] | Potency [5]

CC(=O)N(CC(O)CN(C(C)=O)c1c(I)c(C(=O)NCC(O)CO)c(I)c(C(=O)NCC(O)CO)c1I)c1c(I)c(C(=O)NCC(O)CO)c(I)c(C(=O)NCC(O)CO)c1I (stereo not drawn)
inactive: Potency [1] | Potency [2] | Potency [3] | Potency [5]
